Rows were chosen to be rich in hits. Some 4.6% of all compounds tested hit in one or more screens of this group.
SKKanGAS inh: SKKanGAS growth inhibition | S. pyogenes SKKanGAS, kanamycin growth, BacTiter-Glo, 6 h | inhibition, % at 7.5 µM | 300,000 compounds, 1.3% hits;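 active means mean replicate score, as percent of positive control median, at least 50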;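 further: strain carries kanamycin resistance gene driven by streptokinase promoter and grows in 40 µg/ml kanamycin; loss of luminescence reflects streptokinase promoter inhibition or plain growth inhibition; 0% = median of DMSO wells and 100% = positive control at its reference dose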
tim10-1 inh: tim10-1 yeast growth inhibition; 330,000 compounds, 2.2% hits; S. cerevisiae tim10-1 ts strain growth, BacTiter-Glo, 24 h; inhibition, % at 20 µM;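 active means inhibition of at least 40%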;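 further: mutant grown at 25 °C; 0% = DMSO wells with yeast and 100% = wells holding no yeast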
TIM10 inh: inhibits growth of TIM10 yeast strain; S. cerevisiae TIM10 strain growth, BacTiter-Glo luminescence, 24 h; inhibition, % at 10 µM; 330,000 compounds, 1.4% hits; AID 463195;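 active means inhibition of 40% or more at the single tested concentration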;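 further: wild-type TIM10 isogenic control strain grown at permissive 25 °C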
tim23-1 inh: tim23-1 yeast growth inhibition | 330,000 compounds, 1.3% hits | AID 463212 | inhibition, % at 20 µM | S. cerevisiae tim23-1 growth, BacTiter-Glo luminescence, 24 h;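 active means growth inhibition of the mutant yeast at or above 50%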;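 further: temperature-sensitive mutant grown at 25 °C; plate controls were DMSO-treated mutant yeast for no effect and medium wells lacking yeast for full effect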
PfHsp90 yeast 2: growth inhibition of yeast expressing Plasmodium Hsp90; inhibition, % at 9.4 µM; 310,000 compounds, 0.32% hits; S. cerevisiae expressing PfHsp90, BacTiter-Glo ATP, 48 h; yeast lacking PDR1 and PDR3 efflux regulators;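 active means every replicate shows inhibition above about 80%, whatever the replicate mean, limit read from the data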;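 further: 0% = DMSO neutral controls and 100% = 20 µM radicicol positive controls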
NALP3 yeast inh: NALP3 inhibition in yeast; Yeast reconstituted NLRP3/ASC/caspase-1, beta-gal luminescence, 24 h; inhibition, % at 10 µM; 330,000 compounds, 0.39% hits; AID 2825;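 active means inhibition of 50% or more; inactive means inhibition below 50%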;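 further: plate controls were induced DMSO wells for no effect and uninduced yeast grown without galactose for full effect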
tim10-1 conf: tim10-1 yeast growth inhibition, confirmed | AID 463213 | S. cerevisiae tim10-1 ts strain growth, BacTiter-Glo, 24 h | 7,400 compounds, 56% hits | shares compounds with tim10-1 inh | inhibition, % at 20 µM;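 active means inhibition of yeast growth at or above a set limit in either of two repeat tests at 20 µM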;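 further: tim10-1 mutant grown at permissive 25 °C to find synthetic lethal compounds; 0% = DMSO yeast wells and 100% = medium wells without yeast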
* hit, by the source's call; . = no result given.

SMILES	SKKanGAS inh	tim10-1 inh	TIM10 inh	tim23-1 inh	PfHsp90 yeast 2	NALP3 yeast inh	tim10-1 conf
CCOC(=O)N1CCC(NC(=O)c2ccc3c(c2)N=C(CC)c2ccccc2S3)CC1	23	45*	11	40	-22	26	13
COc1cccc(C(C(=O)NC2CCCC2)N(CC2CCCO2)C(=O)Cc2cccs2)c1 (configuration not stated)	-5	45*	14	12	10	6	21
O=C(CO/N=C/c1cccc([N+](=O)[O-])c1)Nc1ccc2ccccc2c1	5	45*	9	16	31	23	24
COc1cc(OC)c(C(=O)O/N=C(\N)c2cccc(C)c2)cc1OC	-6	48*	28	36	-15	23	41*
CCOC(=O)C1CCN(S(=O)(=O)c2ccc(OC)c(Cl)c2Cl)CC1	8	40*	23	14	-20	10	5
Cc1ccc(OCC(=O)Nc2ccccc2N2CCCC2)c(C)c1	7	1	14	20	-22	8	.
S=C(NCCC(c1ccccc1)c1ccccc1)Nc1ccc(Cl)cc1	117*	55*	34	27	18	30	20
CN(C(=O)c1nn(C)c2c1CSc1ccccc1-2)c1ccccc1Cl	11	41*	12	41	-1	22	6
COc1ccc2cc(-c3[nH]ncc3CN3CCCN(c4ccccc4)CC3)ccc2c1	-2	36	28	-6	18	5	.
CC(C)Oc1ccc(C(=O)NC2(C(F)(F)F)NC(=O)N(CCCc3ccccc3)C2=O)cc1 (configuration not stated)	32	43*	4	43	14	5	30
Cc1nn(-c2ccccc2)c2c1C(O)n1c(nc3ccccc31)S2 (configuration not stated)	8	41*	25	38	0	14	-5
C=C1CCC[C@]2(C)C[C@H]3OC(=O)C(CNC(CC)CO)[C@H]3CC12 (some centres not stated)	1	52*	16	35	1	-83	45*
C=CCOc1ccccc1/C=c1\sc2nc(-c3oc4ccccc4c3C)nn2c1=O	4	23	1	25	.	1	.
COc1ccc(S(=O)(=O)n2oc(=O)cc2-c2ccccc2)cc1	1	43*	14	14	-17	-37	20
Cc1ccc(-c2cc(NC(=O)c3ccccc3[N+](=O)[O-])n[nH]2)cc1	0	4	10	7	4	18	.
CC(C)C(=O)Nc1cc(C(F)(F)F)ccc1-n1ccnc1	6	2	-3	8	-6	18	.
CN(CC(=O)Nc1ccccc1Br)C(=O)c1ccccc1OCc1ccc(Cl)cc1	.	.	.	.	7	.	.
CC(C)Sc1nnc(NC(=O)CCc2ccccc2)s1	7	10	13	16	.	10	.
O=S(=O)(c1ccc(Cl)cc1)N1CCN=C1SCc1ccc(Cl)c(Cl)c1	-1	3	-2	-2	23	1	.
CCCCc1ccc(NC(=S)Nc2ccc(Nc3ccc(OC)cc3)cc2)cc1	-5	45*	20	34	-3	35	35*
COc1cc(/C=C/c2cccc[n+]2C)ccc1OCC(=O)Nc1ccccc1C	3	4	-3	-16	12	16	.
Cc1ccc(C2=NN(C(=O)C3CCCO3)C(c3ccco3)C2)cc1 (configuration not stated)	4	41*	9	28	12	10	19
CC1=NN(c2nc(-c3ccc(C#N)cc3)cs2)C(=O)C1	-14	38	5	8	.	27	.
C[C@@H](C(=O)Nc1cccc(S(=O)(=O)N2CCOCC2)c1)N1C(=O)C2CC=CCC2C1=O (some centres not stated)	2	-6	23	-3	8	-4	.
C=C(c1ccccc1Cl)[n+]1ccccc1	2	9	3	1	10	10	.
SMILES	SKKanGAS inh	tim10-1 inh	TIM10 inh	tim23-1 inh	PfHsp90 yeast 2	NALP3 yeast inh	tim10-1 conf
CCOC(=O)c1ccc(NC(=O)c2nc[nH]c2C(=O)N(C)Cc2ccccc2)cc1	9	42*	10	33	16	11	28
Cc1cccc(Nc2ncnc3ccc(Br)cc23)c1	0	39	29	45	-11	17	.
CN(C)C(CNC(=S)Nc1cccc(Cl)c1)c1ccccc1 (configuration not stated)	-3	8	12	18	8	15	.
CCOc1ccc(-c2c(C#N)c(N)nc3sc(C(=O)c4ccccc4)c(N)c23)cc1	4	-4	-7	-12	-15	18	.
Fc1ccc(C(c2nnnn2C2CCCC2)N(Cc2ccco2)CC2CCCO2)cc1 (configuration not stated)	-4	52*	39	27	-12	8	42*
CCc1c(C(=O)NCc2ccccc2Cl)[nH]c(C)c1C(C)=O	0	56*	-5	12	2	16	-5
CN1CCN(C(c2ccccc2)c2ccccc2)CC1	.	5	11	-4	16	-44	.
Cc1c(OCC(=O)NCCCN2CCOCC2)ccc2c3c(c(=O)oc12)CCC3	-11	48*	25	22	27	11	30
CCOC(=O)/C=C/C(=O)OCC(=O)Nc1ccc([N+](=O)[O-])cc1	-16	43*	19	40	-9	-20	59*
N/C(=N\OC(=O)c1cc(Br)ccc1Cl)c1cccnc1	0	47*	31	-13	-16	-6	49*
Clc1ccccc1C1Nc2cccc3cccc(c23)N1	27	43*	23	35	-3	22	34*
O=C(NCc1ccc(F)cc1)c1ccc(N2CCc3ccccc32)c([N+](=O)[O-])c1	32	42*	18	39	0	27	26
CN(C)S(=O)(=O)Oc1cccc(C(=O)Nc2ccc([N+](=O)[O-])cc2)c1	5	8	4	-1	8	2	.
CCCCOP(=O)(c1ccc(N(C)C)cc1)C(O)c1ccccc1F (configuration not stated)	-12	43*	31	24	-33	0	21
CNc1nc(-c2ccccn2)nnc1-c1ccccc1	2	45*	11	36	12	7	32*
O=C(CSc1ccccc1)N1CCCC(N2CCN(c3ccccc3)CC2)C1 (configuration not stated)	-16	18	10	7	-16	12	.
Fc1ccccc1CNc1ccc(Cl)c(Cl)c1	56*	61*	14	30	-11	19	69*
N#CCN(N=Nc1ccccc1)c1ccccc1	2	20	0	12	6	22	.
COc1ccc(C(=O)N2CCOC2CNC(=O)C(=O)NCCc2ccc(OC)c(OC)c2)cc1 (configuration not stated)	-3	-12	-12	5	0	16	.
